Test results published in PubChem BioAssay AID1159580 (chemical genetic matrix, 2015).
Hit rate of the full screen: of about 5,500 compounds, about 2,000 (36%) were called active. Roughly 18% stayed inconclusive and do not appear here. Cut-off read from the data, not from the text of the source: active = normalized growth mostly below about 0.91 (no sharp cut-off); inconclusive = no clear call, values can overlap the other calls; inactive = mostly above about 0.92. The list shows a part of the results.

Test: chemical genetic growth profiling, strain panel (AID 1159580);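 note: tested at 20 µM; growth read once vehicle control cultures reached saturation at 30 °C; 1 = growth at the plate median or of vehicle wells; lower values mean less growth of the strain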
Settings: growth OD

Measured: normalized growth

OCc1ccccc1O[C@@H]1O[C@H](CO)[C@@H](O)[C@H](O)[C@H]1O
inactive: S. cerevisiae deletion strains, locus YJR066W, strain TOR1, active compounds read low 0.94 | S. cerevisiae deletion strains, locus YKL009W, strain mrt4, active compounds read low 1.01 | S. cerevisiae deletion strains, locus YKL068W, active compounds read low 0.98 | S. cerevisiae deletion strains, locus YKL085W, strain MDH1 (second series), active compounds read low 0.973 | S. cerevisiae deletion strains, locus YKL085W, strain MDH1, active compounds read low 0.973 | S. cerevisiae deletion strains, locus YKL160W, strain elf1, active compounds read low 0.993 | S. cerevisiae deletion strains, locus YKL190W, strain CNB1, active compounds read low 0.988 | S. cerevisiae deletion strains, locus YKR001C, strain vps1, active compounds read low 0.985 | S. cerevisiae deletion strains, locus YKR026C, strain gcn3, active compounds read low 1 | S. cerevisiae deletion strains, locus YKR091W, strain srl3, active compounds read low 0.994 | S. cerevisiae deletion strains, locus YLL001W, strain dnm1, active compounds read low 0.975 | S. cerevisiae deletion strains, locus YLL026W, active compounds read low 0.999 | S. cerevisiae deletion strains, locus YLL041C, strain sdh2, active compounds read low 0.991 | S. cerevisiae deletion strains, locus YLR027C, strain aat2, active compounds read low 1 | S. cerevisiae deletion strains, locus YLR039C, strain RIC1, active compounds read low 0.936 | S. cerevisiae deletion strains, locus YLR058C, strain SHM2, active compounds read low 0.978 | S. cerevisiae deletion strains, locus YLR102C, strain apc9, active compounds read low 0.99 | S. cerevisiae deletion strains, locus YLR113W, strain HOG1, active compounds read low 1.01 | S. cerevisiae deletion strains, locus YLR221C, strain rsa3, active compounds read low 0.991 | S. cerevisiae deletion strains, locus YLR258W, strain gsy2, active compounds read low 0.977 | S. cerevisiae deletion strains, locus YLR262C, strain YPT6 (second series), active compounds read low 0.997 | S. cerevisiae deletion strains, locus YLR262C, strain YPT6, active compounds read low 0.929 | S. cerevisiae deletion strains, locus YLR268W, strain sec22, active compounds read low 0.979 | S. cerevisiae deletion strains, locus YLR320W, strain mms22, active compounds read low 0.999 | S. cerevisiae deletion strains, locus YLR330W, strain CHS5, active compounds read low 0.989 | S. cerevisiae deletion strains, locus YLR342W, strain FKS1 (second series), active compounds read low 1.06 | S. cerevisiae deletion strains, locus YLR342W, strain FKS1, active compounds read low 0.995 | S. cerevisiae deletion strains, locus YLR357W, strain rsc2, active compounds read low 1.02 | S. cerevisiae deletion strains, locus YLR370C, strain arc18, active compounds read low 0.98 | S. cerevisiae deletion strains, locus YLR371W, strain rom2, active compounds read low 0.994 | S. cerevisiae deletion strains, locus YLR384C, strain iki3, active compounds read low 0.989 | S. cerevisiae deletion strains, locus YLR418C, strain cdc73, active compounds read low 1.02 | S. cerevisiae deletion strains, locus YML016C, strain PPZ1, active compounds read low 0.988 | S. cerevisiae deletion strains, locus YML032C, strain rad52, active compounds read low 0.993 | S. cerevisiae deletion strains, locus YML120C, strain ndi1, active compounds read low 1 | S. cerevisiae deletion strains, locus YML124C, strain tub3, active compounds read low 0.992 | S. cerevisiae deletion strains, locus YMR058W, strain fet3, active compounds read low 0.999 | S. cerevisiae deletion strains, locus YMR078C, strain ctf18, active compounds read low 0.987 | S. cerevisiae deletion strains, locus YMR125W, strain sto1, active compounds read low 0.976 | S. cerevisiae deletion strains, locus YMR129W, active compounds read low 1 | S. cerevisiae deletion strains, locus YMR205C, strain PFK2, active compounds read low 1.01 | S. cerevisiae deletion strains, locus YMR223W, strain ubp8, active compounds read low 1.05 | S. cerevisiae deletion strains, locus YMR231W, strain pep5, active compounds read low 0.992 | S. cerevisiae deletion strains, locus YMR263W, strain SAP30, active compounds read low 0.992 | S. cerevisiae deletion strains, locus YMR307W, strain GAS1, active compounds read low 1.06 | S. cerevisiae deletion strains, locus YNL067W, strain RPL9B, active compounds read low 0.968 | S. cerevisiae deletion strains, locus YNL071W, strain lat1, active compounds read low 0.999 | S. cerevisiae deletion strains, locus YNL153C, strain GIM3, active compounds read low 0.951 | S. cerevisiae deletion strains, locus YNL183C, strain NPR1, active compounds read low 0.944 | S. cerevisiae deletion strains, locus YNL209W, strain ssb2, active compounds read low 0.974 | S. cerevisiae deletion strains, locus YNL233W, strain BNI4, active compounds read low 0.974 | S. cerevisiae deletion strains, locus YNL248C, strain rpa49, active compounds read low 0.986 | S. cerevisiae deletion strains, locus YNL250W, strain rad50, active compounds read low 0.99 | S. cerevisiae deletion strains, locus YNL271C, strain bni1, active compounds read low 0.98 | S. cerevisiae deletion strains, locus YNL298W, strain CLA4, active compounds read low 0.994 | S. cerevisiae deletion strains, locus YNL307C, strain MCK1, active compounds read low 0.986 | S. cerevisiae deletion strains, locus YNL322C, strain KRE1 (second series), active compounds read low 0.997 | S. cerevisiae deletion strains, locus YNL322C, strain KRE1, active compounds read low 0.991 | S. cerevisiae deletion strains, locus YNR049C, strain mso1, active compounds read low 0.978 | S. cerevisiae deletion strains, locus YNR052C, strain pop2, active compounds read low 0.998 | S. cerevisiae deletion strains, locus YOL006C, strain TOP1, active compounds read low 0.957 | S. cerevisiae deletion strains, locus YOL012C, strain htz1 1.27 | S. cerevisiae deletion strains, locus YOL147C, strain pex11, active compounds read low 1 | S. cerevisiae deletion strains, locus YOR001W, strain rrp6, active compounds read low 0.998 | S. cerevisiae deletion strains, locus YOR061W, strain CKA2, active compounds read low 0.956 | S. cerevisiae deletion strains, locus YOR069W, strain VPS5, active compounds read low 0.995 | S. cerevisiae deletion strains, locus YOR070C, strain gyp1, active compounds read low 0.995 | S. cerevisiae deletion strains, locus YOR080W, strain dia2, active compounds read low 0.991 | S. cerevisiae deletion strains, locus YOR083W, strain WHI5, active compounds read low 0.999 | S. cerevisiae deletion strains, locus YOR106W, strain vam3, active compounds read low 0.977 | S. cerevisiae deletion strains, locus YOR136W, strain idh2, active compounds read low 0.988 | S. cerevisiae deletion strains, locus YOR144C, strain elg1, active compounds read low 0.99 | S. cerevisiae deletion strains, locus YOR184W, strain ser1, active compounds read low 0.991 | S. cerevisiae deletion strains, locus YOR231W, strain MKK1, active compounds read low 1.01 | S. cerevisiae deletion strains, locus YOR265W, strain rbl2, active compounds read low 1 | S. cerevisiae deletion strains, locus YOR270C, strain vph1, active compounds read low 0.918 | S. cerevisiae deletion strains, locus YOR290C, strain snf2, active compounds read low 0.99 | S. cerevisiae deletion strains, locus YOR316C, strain cot1, active compounds read low 0.975 | S. cerevisiae deletion strains, locus YPL051W, strain arl3, active compounds read low 0.98 | S. cerevisiae deletion strains, locus YPL078C, strain atp4, active compounds read low 0.992 | S. cerevisiae deletion strains, locus YPL106C, strain sse1, active compounds read low 0.991 | S. cerevisiae deletion strains, locus YPL240C, strain hsp82, active compounds read low 0.985 | S. cerevisiae deletion strains, locus YPL241C, strain CIN2, active compounds read low 0.994 | S. cerevisiae deletion strains, locus YPL256C, strain CLN2, active compounds read low 1.03 | S. cerevisiae deletion strains, locus YPR119W, strain clb2, active compounds read low 0.98 | S. cerevisiae deletion strains, locus YPR141C, strain kar3, active compounds read low 0.973 | S. cerevisiae deletion strains, locus YPR163C, strain tif3, active compounds read low 0.992 | S. cerevisiae deletion strains, locus YPR167C, strain met16, active compounds read low 0.997 | S. cerevisiae deletion strains, strain wtn01, active compounds read low 1.01 | S. cerevisiae strains, strain wild type, active compounds read low 0.979
